FLuc counter – firefly luciferase modulation, counter-screen for miR-21 project | Potency, µM (highest dose often 57.5 µM), inactives show at the highest dose activity change, negative = inhibition, most hits filed as inhibitors | P08659 | purified FLuc, Km substrates, luminescence inhibition | AID 588342 | 360,000 compounds, 6.9% hits;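 further: plate controls were vehicle for no effect and reference inhibitor for full effect; nearly all actives have a fitted effect of over 55% in size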
Target sequence (P08659 whole entry, looked up): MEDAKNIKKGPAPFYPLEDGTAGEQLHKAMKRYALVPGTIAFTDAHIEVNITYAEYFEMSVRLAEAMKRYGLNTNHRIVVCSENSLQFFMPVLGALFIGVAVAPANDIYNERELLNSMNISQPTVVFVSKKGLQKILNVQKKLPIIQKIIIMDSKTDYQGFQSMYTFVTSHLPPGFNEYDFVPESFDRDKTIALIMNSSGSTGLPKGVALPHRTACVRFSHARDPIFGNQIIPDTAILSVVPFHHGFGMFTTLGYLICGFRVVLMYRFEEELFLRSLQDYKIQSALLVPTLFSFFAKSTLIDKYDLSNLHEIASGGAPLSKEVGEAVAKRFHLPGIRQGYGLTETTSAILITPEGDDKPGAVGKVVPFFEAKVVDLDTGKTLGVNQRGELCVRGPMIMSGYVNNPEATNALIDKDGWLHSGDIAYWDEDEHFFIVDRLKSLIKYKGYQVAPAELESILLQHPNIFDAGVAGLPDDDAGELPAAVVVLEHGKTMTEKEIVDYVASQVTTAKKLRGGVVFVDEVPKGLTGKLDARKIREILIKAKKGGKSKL
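Purified P. pyralis luciferase (10nM final) with 10uM D-luciferin and 10uM ATP (Km levels) in 50mM Tris acetate pH 7.5, 10mM Mg acetate, 0.01% Tween-20, 0.05% BSA; qHTS 6-point titration, ~60 µM downward; luminescence read.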
SMN2 splice enh – enhancers of SMN2 splice variant expression; HEK293 SMN2-luciferase splicing reporter, luminescence, 30-36 h; Potency, µM (top dose mostly 46.1 µM), for inactives: at the highest dose activity change, positive = activation, most hits filed as activators; 210,000 compounds, 2.8% hits; AID 1458; further: % of control where 0% means no effect; nearly all actives have a fitted effect of over 55% in size
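HEK293 cells carry an SMN2 […]–luciferase reporter in which exon 7 inclusion puts luciferase in frame. Cells were plated 10-12 h before compound addition, then incubated 30-36 h at 37C. ONE-Glo luminescence was read; sodium butyrate at 4.5 mM final served as control.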
ELG1 genotoxic – induces genotoxicity in HEK293T cells with luciferase-tagged ELG1 | 330,000 compounds, 1.3% hits | Potency, µM (top dose mostly 46 µM), for inactives: top-dose activity change, positive = activation, usual class: activators | HEK293T ELG1-luciferase reporter, luminescence, 16 h; further: % of control where 0% means no effect; nearly all actives have a fitted effect of over 60% in size
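Quantitative HTS format in 1536-well plates. HEK293T ELG1-luciferase reporter cells receive test compound and are incubated 16 hr at 37 °C, 5% CO2; ONE-Glo added, 30 min room temperature, then luminescence read.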
Rab9 prom act – activators of Rab9 promoter. Huh7 Rab9 promoter-luciferase reporter, luminescence, 24 h. 320,000 compounds, 2.8% hits. Potency, µM (top dose mostly 9.22 µM), for inactives: top-dose activation, negative = inhibition, usual class: activators; further: % of control where 0% means no effect; nearly all actives have a fitted effect of over 60% in size
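Measured in stably transfected Huh7 cells bearing a Rab9 promoter–luciferase construct: 24 h compound treatment at 37 °C, followed by luminescence detection.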
NPC1 prom act – activates the NPC1 promoter | 320,000 compounds, 2.4% hits | Huh7 NPC1 promoter luciferase reporter, 24 h | AID 485313 | Potency, µM (series often up to 9.22 µM), for the others: at the highest dose activation, most hits filed as activators; further: % of control where 0% means no effect; nearly all actives have a fitted effect of over 60% in size
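Huh7 reporter cells (NPC1 promoter driving luciferase) are dosed with compound for 24 h at 37 °C, 5% CO2; luciferase detection reagent is then added and luminescence measured after 10 min at ambient temperature.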
An asterisk follows results filed as active; ? = inconclusive; · = no result shown; [ ] = remark or other dose. Compounds with a hit are over-represented: about 7.4% of the library has one in this group of screens. The call rests on the fitted dose curve; in most records, active means well fitted curve in the direction sought with a large enough effect; inconclusive means small, poorly fitted or top-dose-only effect, or another doubt; inactive means no such curve, though single readings can be large; an effect the other way counts as inactive or inconclusive. Potency means the concentration at half of the fitted maximal effect.

SMILES | FLuc counter | SMN2 splice enh | ELG1 genotoxic | Rab9 prom act | NPC1 prom act
O=C(COC(=O)Cc1ccccc1F)Nc1ccc2c(c1)OCCO2 | 16.9µM* | 7.4% | -1.6% | -0.7% | 0.8%
Cc1ccc(/C=C/C(=O)c2c(C)nc3ccccn23)cc1 | 1.07µM* | ? | 15.6% | 1.41µM* | ?
CCC(C(=O)Nc1cc(-c2nc3cccnc3s2)ccc1C)c1ccccc1 (stereo not given) | 10.7µM* | · | · | · | ·
CCCNC(=O)c1ccc(S(=O)(=O)c2ccc(OC)cc2)c([N+](=O)[O-])c1 | -0.8% | · | -10.1% | -5.5% | -3.4%
CCOC(=O)N1CCC(N2Cc3cccc(C(=O)Nc4ccc(OC)c(OC)c4)c3C2=O)CC1 | 15.1µM* | -0.7% | -11.9% | 4.6% | 7.6%
COc1ccccc1CN1COc2ccc3c(C)cc(=O)oc3c2C1 | -1.7% | · | · | · | ·
O=C(CC(=O)c1ccccc1)Nc1ccc(Cl)cc1 | 15.1µM* | · | 13.3% | ? | ?
CCOCCCn1c(SCc2nc3ccccc3s2)nc2ccccc2c1=O | 16.9µM* | -109.1% | -7.9% | 15.6% | 15.3%
COc1cccc2[nH]c3c(N4CC(C)CC(C)C4)ncnc3c12 (stereo not given) | -11.6% | -18.0% | -5.9% | -1.0% | -0.8%
CCOC(=O)c1csc(COc2ccc(OC)cc2)n1 | ? | · | 9.3% | 0.447µM* | 0.447µM*
COc1cc2cnc(C3=CCCCC3)cc2cc1OC | · | · | 2.7% | · | ·
O=C(CC(NCc1cccnc1)C(=O)O)Nc1ccc(F)cc1 (stereo not given) | 0.2% | -5.4% | · | · | ·
CN(C)S(=O)(=O)c1cccc(NC(=O)c2ccc(S(=O)(=O)N3CCCCC3)cc2)c1 | 5.1% | · | -3.0% | -0.3% | -0.9%
Cc1cn(-c2ccccc2)c(C)c1/C=N\Nc1nc(N2CCOCC2)nc(N2CCOCC2)n1 | 19µM* | -0.5% | -5.5% | 8.5% | -1.8%
CCOc1ccc(-c2cn(-c3ccc(OC)cc3)c(SC)n2)cc1 | 5.36µM* | 11.2µM* | ? | 3.98µM* | ?
Cc1ccc(Cl)cc1NC(=O)CCCn1c(=O)c2cccn2c2cccnc21 | -1.8% | · | · | · | ·
O=C(Nc1ccc2nn(-c3ccccc3)nc2c1)c1cc2ccccc2o1 | 1.3% | -16.7% | · | · | ·
O=C1/C(=C/c2cccnc2)SC(=S)N1CCc1ccccc1 | 10.7µM* | · | ? | -2.0% | 0.2%
O=C(Cc1ccccc1F)Nc1nc2ccccc2[nH]1 | -17.4% | 18.3% | 10.4% | 21.8% | 10.7%
CCOC(=O)c1cc(C(=O)OCC)cc(-n2cc(O)c(C(=O)OCC)n2)c1 | -0.8% | -0.1% | 0.4% | 0.2% | 0.2%
COc1ccc(/C=C/c2cc(C(F)(F)F)on2)cc1 | 6.01µM* | · | 12.9% | -0.3% | 12.1%
O=C(COC(=O)c1ccc2ccccc2c1O)NCC(F)(F)F | 3.2% | · | 8.2% | -2.5% | -0.9%
CC(C)(C)c1ccc(-c2ncccc2O)cc1 | 13.5µM* | · | 9.8% | 18.0% | 21.7%
COc1ccc([C@H]2CC(=O)C=C(c3ccc(Cl)c(F)c3)C2)cc1 | -1.5% | · | 1.2% | -8.6% | 11.4%
COc1ccc(-c2ccc(SCC(=O)N3CCOCC3)nn2)cc1 | 10.7µM* | 9.1% | 4.5% | 0.2% | 20.2%
SMILES | FLuc counter | SMN2 splice enh | ELG1 genotoxic | Rab9 prom act | NPC1 prom act
O=C(COC(=O)C1CCCCC1)Nc1ccccc1OC(F)F | 23.9µM* | 0.8% | 0.3% | -3.4% | -3.7%
COc1ccc(N2CC(NC(=O)Cc3cccs3)CC2=O)cc1 (stereo not given) | -0.7% | · | · | · | ·
Nc1cc(N)nc(SCC(=O)Nc2ccc3c(c2)OCO3)n1 | -0.5% | · | -2.4% | 10.8% | -1.2%
COc1cccc(Nc2nnc(SCn3nnc4ccccc4c3=O)s2)c1 | -12.3% | 15.9% | -3.5% | -8.9% | -6.2%
CCCOc1ccc(-c2cnc(N)s2)cc1 | 10.7µM* | 17.8µM* | ? | 3.16µM* | ?
C/C(=N\NC(=O)c1ccncc1)c1cccc(NC(=O)c2ccc(Cl)s2)c1 | 19µM* | · | -1.3% | 1.2% | 23.6%
CCC(=O)NCCc1nc2cc(NC(=O)Nc3ccccc3)ccc2n1C | 5.36µM* | · | ? | 1.58µM* | 1.12µM*
Clc1cccc(Cl)c1C(Nc1nncs1)Nc1nncs1 | · | 3.9%[9.22 µM] | · | · | ·
CC(OC(=O)CN1C(=O)C2C3C=CC(C4CC34)C2C1=O)C(=O)c1ccccc1 (stereo not given) | 3.7% | · | -5.7% | -12.3% | -1.6%
CCCCN(C(=O)c1cc(-c2ccncc2)nc2ccccc12)c1c(N)n(CC(C)C)c(=O)[nH]c1=O | · | · | -2.9% | · | ·
COc1ccc(Cc2nnc(-c3ccccc3)o2)cc1 | ? | -13.0% | · | ? | 16.6%
O=C(/C=C/c1cc2ccccc2o1)c1ccccc1O | 2.39µM* | · | ? | ? | ?
COc1cccc(CN(C)C(=O)CSCC(=O)Nc2cc(C)on2)c1OC | 4.8% | · | -1.7% | 0.6% | 1.8%
O=C1CCCC(O)=C1C=Nc1ccc2c(c1)oc1ccccc12 | 2.13µM* | ? | 0.0% | ? | 24.6%
CCCCC(=O)Nc1cc(C)c(O)c(-c2nc3ncccc3o2)c1 | 1.2% | 12.0% | · | · | ·
COc1ccc2nc(NC(=O)CSc3cn[nH]n3)sc2c1 | 6.75µM* | · | ? | 3.98µM* | ?
COC(=O)[C@@H]1C[C@H]2CC[C@H](O)C[C@H]2N1Cc1c(F)cccc1Cl | · | 7.0% | · | · | ·
Cc1ccc(/C=N/NC(=O)c2cccc(NC(=O)c3ccccc3Cl)c2)o1 | 16.9µM* | · | -3.6% | -1.9% | -1.7%
O=C(O)c1ccc2ncc(NC(=O)c3ccc(F)cc3)c(=O)n2c1 | ? | · | 0.4% | -3.2% | -0.7%
COc1ccc(C(=O)c2cc3cccc(OC)c3o2)cc1 | 9.53µM* | 14.1µM* | ? | 3.16µM* | 3.16µM*
Cc1c(C(=O)NCc2cccnc2)sc2nc(-c3ccccc3)cn12 | 23.9µM* | · | ? | ? | 23.1%
Nc1nnc(CC(=O)N/N=C/c2cccc([N+](=O)[O-])c2)s1 | 2.5% | -10.3% | 1.1% | 6.1% | 5.1%
Cc1nc(NC(=O)c2ccccc2)sc1-c1csc(N)n1 | 9.53µM* | -41.3% | 0.0% | 29.1% | ?
CCOCCCNC(=O)C1(O)c2ccccc2NC(=O)N1c1ccc(Cl)cc1 (stereo not given) | -5.7% | · | 6.2% | -6.2% | -3.6%
COc1cccc(N=c2oc3ccc(OC)cc3cc2-c2nc3ccccc3[nH]2)c1 | 19µM* | ? | · | · | ·
NC(=O)COc1ccc(C(=O)/C=C2/C(=O)Nc3ccccc32)cc1 | 10.7µM* | · | 15.0% | -4.9% | 2.9%
CCNC(=S)NNC(=O)c1cc(-c2cccc(C)c2)nc2ccccc12 | 0.338µM* | ? | 2.0% | ? | ?
O=C(NNC(=O)c1cc(-c2ccc(Cl)cc2Cl)nc2ccccc12)Nc1ccccc1 | 6.75µM* | -2.4% | 3.0% | -4.3% | -5.6%
